Test results taken from PubChem BioAssay AID1159580 (chemical genetic matrix, 2015).
Screen size: about 5,500 compounds; about 2,000 (36%) were called active. Not shown: some 18% with an inconclusive outcome. Cut-off read from the data, not from the text of the source: active = normalized growth mostly below about 0.91 (no sharp cut-off); inconclusive = no clear call, values can overlap the other calls; inactive = mostly above about 0.92. The list shows a part of the results.

Experiment: chemical genetic growth profiling, strain panel (AID 1159580);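 note: tested at 20 µM; growth read once vehicle control cultures reached saturation at 30 °C; 1 = growth at the plate median or of vehicle wells; lower values mean less growth of the strain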
Conditions: S. cerevisiae deletion strains, growth OD

Measured: normalized growth

CCCCCCCCCCCCCCCC(=O)OC1C(SC)OC(C(NC(=O)C2CC(CCC)CN2C)C(C)Cl)C(O)C1O (configuration not stated)
inactive: locus YAL021C, strain ccr4, active compounds read low 0.958 | locus YAL026C, strain drs2, active compounds read low 0.976 | locus YAL030W, strain snc1, active compounds read low 0.989 | locus YBL061C, strain skt5, active compounds read low 0.963 | locus YBR009C, strain hhf1, active compounds read low 0.977 | locus YBR023C, strain chs3, active compounds read low 0.984 | locus YBR171W, strain sec66, active compounds read low 0.961 | locus YBR231C, strain swc5, active compounds read low 0.979 | locus YBR279W, strain paf1, active compounds read low 0.981 | locus YCL011C, strain gbp2, active compounds read low 0.978 | locus YCL016C, strain dcc1, active compounds read low 0.982 | locus YCL061C, strain MRC1, active compounds read low 0.98 | locus YCL069W, strain vba3, active compounds read low 0.985 | locus YCR088W, strain abp1, active compounds read low 0.972 | locus YDL005C, strain med2, active compounds read low 0.968 | locus YDL040C, strain nat1, active compounds read low 0.979 | locus YDR001C, strain nth1, active compounds read low 0.974 | locus YDR069C, strain doa4, active compounds read low 0.975 | locus YDR137W, strain rgp1, active compounds read low 1 | locus YDR159W, strain sac3, active compounds read low 0.958 | locus YDR195W, strain ref2 0.964 | locus YDR297W, strain sur2, active compounds read low 0.976 | locus YDR334W, strain swr1, active compounds read low 0.973 | locus YDR335W, strain msn5, active compounds read low 0.978 | locus YDR392W, strain spt3, active compounds read low 0.96 | locus YEL003W, strain gim4, active compounds read low 0.98 | locus YEL037C, strain rad23, active compounds read low 0.979 | locus YEL061C, strain CIN8 (second series), active compounds read low 0.985 | locus YER015W, strain faa2, active compounds read low 0.972 | locus YER016W, strain bim1, active compounds read low 0.976 | locus YER111C, strain swi4, active compounds read low 0.964 | locus YER155C, strain BEM2 (second series), active compounds read low 0.968 | locus YFR010W, strain ubp6, active compounds read low 0.961 | locus YGL167C, strain pmr1, active compounds read low 0.972 | locus YGL173C, strain kem1, active compounds read low 0.975 | locus YGL227W, strain vid30, active compounds read low 0.963 | locus YGL240W, strain doc1, active compounds read low 0.983 | locus YGL253W, strain hxk2, active compounds read low 0.978 | locus YHR013C, strain ard1, active compounds read low 0.98 | locus YHR027C, strain rpn1, active compounds read low 0.985 | locus YHR142W, strain chs7, active compounds read low 0.97 | locus YJL092W, strain hpr5, active compounds read low 0.967 | locus YJL095W, strain BCK1 (second series), active compounds read low 0.99 | locus YJL115W, strain asf1, active compounds read low 0.974 | locus YJL129C, strain trk1, active compounds read low 0.983 | locus YJL154C, strain vps35, active compounds read low 0.963 | locus YJL164C, strain tpk1, active compounds read low 0.986 | locus YJL166W, strain qcr8, active compounds read low 0.988 | locus YJL187C, strain SWE1, active compounds read low 0.982 | locus YKL160W, strain elf1, active compounds read low 0.988 | locus YKR026C, strain gcn3, active compounds read low 0.973 | locus YKR091W, strain srl3, active compounds read low 0.985 | locus YLL001W, strain dnm1, active compounds read low 0.99 | locus YLL026W, active compounds read low 0.974 | locus YLL041C, strain sdh2, active compounds read low 0.978 | locus YLR027C, strain aat2, active compounds read low 0.976 | locus YLR221C, strain rsa3, active compounds read low 0.976 | locus YLR258W, strain gsy2, active compounds read low 0.984 | locus YLR262C, strain YPT6 (second series), active compounds read low 1.02 | locus YLR320W, strain mms22, active compounds read low 0.964 | locus YLR342W, strain FKS1, active compounds read low 0.966 | locus YLR357W, strain rsc2, active compounds read low 0.95 | locus YLR370C, strain arc18, active compounds read low 0.977 | locus YLR384C, strain iki3, active compounds read low 0.955 | locus YML120C, strain ndi1, active compounds read low 0.989 | locus YMR058W, strain fet3, active compounds read low 0.977 | locus YMR125W, strain sto1, active compounds read low 0.971 | locus YMR129W, active compounds read low 0.977 | locus YMR205C, strain PFK2, active compounds read low 0.972 | locus YMR231W, strain pep5, active compounds read low 0.959 | locus YNL071W, strain lat1, active compounds read low 0.993 | locus YNL209W, strain ssb2, active compounds read low 0.985 | locus YNL248C, strain rpa49, active compounds read low 0.979 | locus YNL322C, strain KRE1 (second series), active compounds read low 0.969 | locus YNR049C, strain mso1, active compounds read low 0.972 | locus YOR001W, strain rrp6, active compounds read low 0.981 | locus YOR070C, strain gyp1, active compounds read low 0.972 | locus YOR080W, strain dia2, active compounds read low 0.98 | locus YOR083W, strain WHI5, active compounds read low 0.988 | locus YOR106W, strain vam3, active compounds read low 0.973 | locus YOR265W, strain rbl2, active compounds read low 0.986 | locus YOR270C, strain vph1, active compounds read low 0.998 | locus YOR290C, strain snf2, active compounds read low 0.974 | locus YPL051W, strain arl3, active compounds read low 0.972 | locus YPL078C, strain atp4, active compounds read low 0.976 | locus YPL106C, strain sse1, active compounds read low 0.979 | locus YPL240C, strain hsp82, active compounds read low 0.976
